Results on 59 molecules are retold here after PubChem BioAssay AID1508602 (The Scripps Research Institute Molecular Screening Center, 2020).

Screen size: about 650,000 compounds; about 6,800 (1%) were called active. Rule as the data show it: active = activation above about 4.9%; inactive = the rest. The list comes from a sample in which actives are over-represented; it also holds similar structures and randomly drawn compounds.

In this test the target is G-protein coupled receptor 151 (Homo sapiens) (UniProt Q8TDV0). In words: activators of human GPR151, primary screen, cell-based, PathHunter beta-arrestin, luminescence (AID 1508602).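 Also: 0% = median of compound wells and 100% = cells with positive control.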 As to conditions: PathHunter beta-arrestin GPR151 cells, at 11.2 µM, hits give high values.
G-protein coupled receptor 151 (Homo sapiens), sequence (Q8TDV0 whole entry, looked up): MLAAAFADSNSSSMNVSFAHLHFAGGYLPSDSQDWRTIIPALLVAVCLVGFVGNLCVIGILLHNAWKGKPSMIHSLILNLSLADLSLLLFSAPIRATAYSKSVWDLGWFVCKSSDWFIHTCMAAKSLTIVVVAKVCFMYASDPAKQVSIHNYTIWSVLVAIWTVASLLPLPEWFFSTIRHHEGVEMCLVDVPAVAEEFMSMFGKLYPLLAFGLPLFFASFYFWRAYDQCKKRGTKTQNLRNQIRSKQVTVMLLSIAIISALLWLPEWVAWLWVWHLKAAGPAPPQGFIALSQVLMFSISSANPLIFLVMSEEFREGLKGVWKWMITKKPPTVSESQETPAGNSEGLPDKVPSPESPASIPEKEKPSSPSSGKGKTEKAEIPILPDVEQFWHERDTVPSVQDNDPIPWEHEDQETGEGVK
On to `COC(=O)CSc1nc2sc3c(c2c(=O)n1C1CCCCC1)CC(C)(C)OC3`, for which the activation is -0.897% (inactive).
The figure for `Cc1c(NC(=O)c2nn3c(C(F)(F)F)cc(-c4ccc(Cl)cc4)nc3c2Cl)c(=O)n(-c2ccccc2)n1C` is -1.62% (inactive).
The figure for `C=CCc1cccc(/C=N/NC(=O)CCC(=O)Nc2ccc(Br)cc2)c1O` is 7.12% (active); for `Cc1cc(C)nc(SCC(=O)N/N=C/c2ccc(Cl)cc2Cl)n1` it is 0.39% (inactive); for `Cn1cccc1CC(=O)N/N=C\c1c(Cl)cccc1Cl` it is 0.023% (inactive).
Take `O=C(CCc1nc2ccccc2[nH]1)N1CCC2(CC1)OCc1cc(Cl)ccc1O2`: the activation was -0.0529% (inactive).
The figure for `O=C(COc1ccc(Br)cc1CO)NCC(F)(F)F` is 8.84% (active); for `S=C(S)NCCc1c[nH]c2ccccc12` it is -0.43% (inactive).
The figure for `COCCN(C)Cc1ccc(OCC(O)CN(C)Cc2ccccc2)cc1` (centres undefined) is 2.19% (inactive); for `COC(=O)c1sccc1N/N=C/c1ccccn1` it is -4.95% (inactive); for `Cc1cnc(C(=O)N2CCc3ccc(NC(=O)Cc4ccccc4F)cc3C2)cn1` it is 1.39% (inactive).
Consider `CC(C)C(=O)NC(C)c1nnc2n1CCN(Cc1ccc3cccnc3c1)CC2` (centres undefined), for which the activation was 5.04% (active).
The figure for `CC(=O)Nc1ccc(NC(=O)/C=C\C(=O)O)cc1C` is 2.3% (inactive); for `Cc1ccc2nc3[nH]c4ccccc4c3nc2c1` it is -4.57% (inactive); for `CCOC(=O)c1ccc(CNC(=O)c2cc(CCc3ccccc3)no2)o1` it is 0.0388% (inactive).
The figure for `Cc1c(C(=O)Nc2ccc(F)cc2Cl)sc2ncn(CC(=O)N3CCOCC3)c(=O)c12` is -1.55% (inactive).
The figure for `O=C(c1ccccc1)N1CCCCC(Sc2ncnc3sc4c(c23)CCCC4)C1=O` (centres undefined) is 5.26% (active); for `C1CCC(Nc2nc3nonc3nc2NC2CCCCC2)CC1` it is -0.129% (inactive).
As to `COc1ccc2cc(C#N)c(SC)nc2c1`, the activation was 0.673% (inactive).
The figure for `CCc1nc2sc3c(c2c2nnc(SCC(=O)NCc4ccco4)n12)CCCC3` is -0.144% (inactive); for `CCOC(=O)N1CCc2c(sc(NC(=O)CCSc3ccccc3)c2C#N)C1` it is 0.685% (inactive); for `Cc1ccc([N+](=O)[O-])cc1NC(=O)CC12CC3CC(CC(C3)C1)C2` it is 2.69% (inactive).
The figure for `COc1ccc(/C=C(\C#N)C(=O)Nc2ccc(F)cc2)c(OC)c1` is 6.94% (active); for `N#Cc1c(SCC(=O)Nc2ccc(Br)cc2)nsc1SCC(=O)Nc1ccc(Br)cc1` it is -0.245% (inactive).
The figure for `Cc1cccc(C)c1-n1c(N)c(C(=O)NCc2ccccc2)sc1=S` is -0.178% (inactive); for `CC(O)CNc1ncnc2c1c(-c1ccccc1)cn2-c1ccc(Cl)cc1` (centres undefined) it is -0.64% (inactive).
On to `COC(=O)C(C)CN1CCN(Cc2ccc3c(c2)OCO3)CC1` (centres undefined), for which the activation was -1.4% (inactive).
`CCOC(=O)c1sc2nc(SCC(=O)N(C)Cc3ccccc3)n(Cc3ccc4c(c3)OCO4)c(=O)c2c1C`: the activation is 5.39% (active).
The figure for `O=C(Nc1ccncc1NC(=O)c1ccco1)c1ccco1` is 0.598% (inactive); for `Cn1c(=O)cc(OCC(=O)NCCN2CCOCC2)c2ccccc21` it is -0.103% (inactive).
The figure for `O=C(CCc1ccccc1)Nc1cccc(C(=O)N2CCOCC2)c1` is 11.5% (active).
With `O=C(O)c1cccc(-n2[nH]c(=O)ccc2=O)c1`, the activation was -1.37% (inactive).
In the case of `CC(C)(C)c1ccc(S(=O)CC(O)CSc2nc(-c3cccs3)cc(-c3ccccc3)c2C#N)cc1` (centres undefined), the activation was 0.807% (inactive).
For `Cc1cc(Br)ccc1OCC(=O)N1CCN(C=O)CC1`, the activation is -1.7% (inactive).
On to `CC(C)CNc1nc2c(c(=O)[nH]c(=O)n2C)n1CC(C)O` (centres undefined), for which the activation was 5.96% (active).
The figure for `CC(C)CC(NS(=O)(=O)c1ccc2c(c1)oc(=O)n2C)C(=O)N1CCC(C)CC1` (centres undefined) is -0.109% (inactive); for `CCOc1ccc(NC(=O)COc2ccc(C)cc2C)cc1` it is 0.102% (inactive).
The figure for `CCOC(=O)c1cc2c(C)n(Cc3ccccc3)c(C)c2cc(C(=O)OCC)c1=O` is -0.0778% (inactive).
For `COc1cc(/C=C2/NC(=O)N(Cc3ccc(Br)cc3)C2=O)ccc1O`, the activation was -0.481% (inactive).
The figure for `CC(C(=O)O)c1ccc(NC(=O)OC(C)(C)C)cc1` (centres undefined) is -1.31% (inactive); for `CC(=O)Nc1nc(C(=O)Nc2nc(-c3sc(C)nc3C)cs2)cs1` it is 5.72% (active); for `COc1cccc(N2CCN(c3ncnc4c3c(-c3ccccc3)cn4-c3ccccc3)CC2)c1` it is 1.89% (inactive).
On to `COCCN1C(=O)CC(CC(=O)NCc2nc3ccccc3[nH]2)(c2ccccc2C)C1=O` (centres undefined), for which the activation is 6.75% (active).
For the molecule `COc1ccc(-c2coc3cc(OC4OC(COC5OC(C)C(O)C(O)C5O)C(O)C(O)C4O)cc(O)c3c2=O)cc1` (centres undefined), the activation is -0.0364% (inactive).
The figure for `CC(C)Cn1cnc2c1c(=O)[nH]c(=O)n2CC(C)C` is -1.78% (inactive).
The figure for `CCCc1cc(=O)[nH]c2nnc(SCC(=O)Nc3cc(OC)ccc3OC)n12` is -0.547% (inactive); for `COc1ccc(NC(=O)c2sc3ncnc(N4CCCCC4)c3c2C)cc1OC` it is 0.695% (inactive).
The figure for `COc1ccc(COC(=O)C2=C(C)NC3=C(C(=O)CCC3)C2c2cccc([N+](=O)[O-])c2)cc1` (centres undefined) is -0.575% (inactive); for `O=C(C1CCN(S(=O)(=O)Cc2ccccc2)CC1)N1CCCc2ccccc21` it is 8.15% (active); for `COc1ccc2nc(/C(C#N)=C\c3c[nH]c4ccccc34)[nH]c2c1` it is -0.394% (inactive).
Take `COc1cc(Cl)c(C)cc1NC(=O)Cn1cnc2sc(C)c(C)c2c1=O`: the activation was 0.0902% (inactive).
The figure for `CCCc1nnc(NC(=O)C(C)Oc2ccccc2)s1` (centres undefined) is 0.536% (inactive); for `COC(=O)c1c(-c2ccccc2)csc1NC(=O)c1ccc(OC)c([N+](=O)[O-])c1` it is 6.64% (active).
The figure for `COc1ccccc1/C=C/CN1CCNC(=O)C1CC(=O)NC1CC1` (centres undefined) is -1.56% (inactive); for `CC(C)(C)NC(=O)Cc1coc2ccc3ccccc3c12` it is 5.9% (active); for `COc1ccc([N+](=O)[O-])cc1/C=C1\C(=O)NC(=O)N(c2ccc(Br)cc2)C1=O` it is 2.28% (inactive).
As to `COCCNC(=S)N1CCN(c2ccccc2OC)CC1`, the activation was 12.1% (active).
The figure for `CC(=O)Nc1nc2c(s1)-c1cccc3cccc-2c13` is -0.686% (inactive).
The figure for `Cc1ccc(CNC(=O)CSc2nc3ccccc3c(=O)n2CC2CCC(C(=O)NCc3ccco3)CC2)cc1` (centres undefined) is -0.182% (inactive).
